Among the data in PubChem BioAssay are composite z-score values, retold here.

SMILES strings stand for the structures.

System in one assay: not listed separately
Kind of assay: probe aNOTCH2 binding on compound microarray – biochemical, small-molecule microarray, 635/667 nm fluorescence, primary screen (AID 1121).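 Note: score merges feature fluorescence read at 667 nm with its signal to noise.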 Conditions: higher = more signal.
`[N-]=[N+]=NCc1ccccc1[C@@H]1OC(c2ccc(OCCCO)cc2)=N[C@]1(Cc1ccccc1)C(=O)NCC(O)CO` (stereo partly specified) gave a composite z-score of 0.109.

The compound `COc1cc2c(cc1OC)CN(C(=O)[C@H]1[C@@H]3C(=O)O[C@@H](c4ccccc4)[C@@H](c4ccccc4)N3[C@@H](c3ccc(O)cc3)[C@]13C(=O)Nc1ccc(C#CCCO)cc13)CC2` showed a composite z-score of -0.0474.

On to `C=CCNC(=O)[C@@H]1[C@H]2C(=O)O[C@H](c3ccccc3)[C@H](c3ccccc3)N2[C@H](c2ccccc2OCCO)[C@@]12C(=O)N(C(=O)OCCOC)c1ccccc12`, for which the composite z-score was -0.0878.

`CC1(C)[C@@H]2CC(C(O)C3C=CC4C(=O)N(c5ccccc5)C(=O)C4N3Nc3ccc([N+](=O)[O-])cc3)=C[C@H]1C2` (stereo partly specified) yielded a composite z-score of -0.106.

The compound `C=CCNC(=O)[C@H]1[C@@H]2C(=O)O[C@@H](c3ccccc3)[C@@H](c3ccccc3)N2[C@@H](c2ccccc2OCCO)[C@]12C(=O)Nc1ccc(C#CCC(C(=O)OC)C(=O)OC)cc12` displayed a composite z-score of 0.0029.

`O=C1C2C=CC(C(O)c3cc(C(F)(F)F)cc(C(F)(F)F)c3)N(n3cnnc3)C2C(=O)N1Cc1ccccc1` (stereo unspecified) gave a composite z-score of 0.392.

In turn, `COc1cc(NN2C(C(O)c3ccco3)C=CC3C(=O)N(c4ccccc4)C(=O)C32)cc(OC)c1OC` (stereo unspecified) showed a composite z-score of -0.139.

In turn, `CN(C)CCCCCCNC(=O)[C@@H]1C[C@@H]2C(=O)N[C@@H](Cc3ccccc3)C(=O)N2[C@@H]1c1ccc(O)cc1` registered a composite z-score of -0.0276.

Compound `CC(C)NC(=O)[C@@]1(c2ccc([N+](=O)[O-])cc2)CC(=O)N(C2CCCCC2)[C@@H]1c1ccc(CO)cc1I` had a composite z-score of 0.083.

Turning to `C=CC[C@]1(C(=O)NCc2ccccc2)N=C(c2ccc(OCCCO)cc2)O[C@H]1c1ccccc1N=[N+]=[N-]`, the composite z-score was 0.12.

The next assay addresses Carbonic anhydrase 2 (Homo sapiens) (UniProt P00918). Kind of assay: compounds binding carbonic anhydrase 2 – biochemical, small-molecule microarray, Alexa647-labelled CAII, profiling panel (AID 1122). The settings on record: CAII-A647 binding fluorescence, higher = more signal.
In the case of `COc1ccc([C@H]2OC[C@@H]3C[C@@H](Cc4ccccc4)C(=O)N32)cc1`, the composite z-score came to 0.796.

Turning to `COCCCNC(=O)[C@@H]1c2ccccc2C(=O)N(Cc2ccccc2Cl)[C@H]1c1ccc(CO)cc1`, the composite z-score is 0.656.

On to `O=C1C2C=CC(C(O)c3cccc4ccccc34)N(Nc3ccccc3F)C2C(=O)N1c1ccccc1` (stereo unspecified), for which the composite z-score was found to be 0.728.

`COC(=O)[C@@]1(CCS(=O)(=O)c2ccccc2)N=C(c2ccc(OCCCO)cc2)O[C@H]1c1ccccc1CN=[N+]=[N-]` came in with a composite z-score of 0.691.

`C=C[C@H](OC)[C@@H](OC(=O)Nc1ccc(OC)cc1)c1ccc(O)c(F)c1` gave a composite z-score of 0.562.

Turning to `C=CCC(OC(C)=O)[C@@H]1[C@@H](N(Cc2ccc(-c3ccccc3)cc2)C(=O)c2cccc3ccccc23)c2cc(OCCCO)ccc2N1C(=O)c1ccc(-c2ccccc2)cc1` (stereo partly specified), the composite z-score came out at 0.175.

The compound `C=CCOC(=O)[C@H]1[C@@H]2C(=O)O[C@@H](c3ccccc3)[C@@H](c3ccccc3)N2[C@@H](c2ccc(OCCOC(=O)[C@H]3C[C@H]4C(=O)N[C@@H](CCCC[N+](C)(C)C)C(=O)N4[C@H]3c3ccc(O)cc3)cc2)[C@]12C(=O)Nc1ccc(I)cc12` gave a composite z-score of -0.141.

In turn, `COC(=O)[C@@]1(Cc2ccc(OC)cc2)[C@@H]2C(=CC(=O)[C@H]2CC(=O)C(=O)N2CCCC2)CN1C(=O)c1ccccc1` had a composite z-score of 0.558.

`C[C@H]1NC(=O)[C@@]23C(=O)N[C@@H](Cc4ccccc4)C2[C@H](C)[C@@]2(C)O[C@H]2C3/C=C/C/C=C\CNC(=O)[C@@H]2CCCN2C1=O` (stereo partly specified): the composite z-score was determined as 0.507.

`O=C(OCc1ccccc1)C1=CCC2c3[nH]c4ccccc4c3C(=O)C1N2S(=O)(=O)c1ccccc1[N+](=O)[O-]` (stereo unspecified) returned a composite z-score of 0.777.

Regarding `COC(=O)[C@@]1(Cc2ccc(OC)cc2)[C@H]2c3cc(C(=O)N4CCCC4)n(Cc4ccc(C)c(F)c4F)c3C[C@H]2CN1C(=O)c1ccccc1`, the composite z-score came out at 0.744.

Compound `C=CCOC(=O)[C@H]1[C@@H]2C(=O)O[C@@H](c3ccccc3)[C@@H](c3ccccc3)N2[C@@H](c2ccc(OCCOC(=O)[C@H]3C[C@H]4C(=O)N[C@@H](CCCCNC(C)=O)C(=O)N4[C@H]3c3cccc(OCCO)c3)cc2)[C@]12C(=O)Nc1ccccc12` showed a composite z-score of 0.392.

The compound `CC(C)c1ccc(NN2C(C(O)c3ccc(B(O)O)cc3)C=CC3C(=O)N(c4ccccc4)C(=O)C32)cc1` (stereo unspecified) yielded a composite z-score of 0.493.

In turn, `CCCC=C(CCC)[C@@H](NC(=O)c1cccs1)c1ccc(C(F)(F)F)cc1` had a composite z-score of 0.173.

As for `COc1ccc(C#Cc2ccc3c(c2)[C@]2(C(=O)N3)[C@H](C(=O)Nc3nc4ccccc4s3)[C@H]3C(=O)O[C@H](c4ccccc4)[C@H](c4ccccc4)N3[C@@H]2c2ccc(O)cc2)cc1`, the composite z-score was determined as 0.406.

With `CCCCCCc1nc(-c2cc(C)c(OC)c(C)c2)cc2c1[Si](C(C)C)(C(C)C)OC2`, the composite z-score stood at 0.0878.
